D3 antag: D3 dopamine receptor (human) antagonism. P35462. D3R cells, DiscoveRx beta-arrestin luminescence, antagonist mode; stronger effect = lower value. max response, negative = inhibition, %. actives 2.5% (n = 360,000). AID 652054; in the data active means max response below about -50%; inconclusive means no clear call, values can overlap the other calls
Target sequence (P35462 whole entry, looked up): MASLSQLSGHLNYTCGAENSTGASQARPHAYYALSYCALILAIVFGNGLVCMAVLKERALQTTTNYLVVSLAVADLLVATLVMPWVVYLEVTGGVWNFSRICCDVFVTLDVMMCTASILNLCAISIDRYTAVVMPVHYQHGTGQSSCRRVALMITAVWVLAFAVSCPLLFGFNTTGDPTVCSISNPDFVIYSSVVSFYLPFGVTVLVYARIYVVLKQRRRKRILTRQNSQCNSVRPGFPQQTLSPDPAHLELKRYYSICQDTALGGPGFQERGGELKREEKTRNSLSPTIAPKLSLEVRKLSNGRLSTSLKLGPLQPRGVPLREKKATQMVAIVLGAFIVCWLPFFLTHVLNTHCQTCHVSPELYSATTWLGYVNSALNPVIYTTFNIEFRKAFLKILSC
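Cells expressing the human receptor were seeded at 1500 cells/well, incubated overnight at 37 degrees C in 5% CO2, then exposed to library compounds with dopamine controls for 90 minutes at 37 degrees C before luminescent detection.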
DRD3 agonist: agonists of human D3 dopamine receptor; D3R DiscoveRx beta-arrestin cells, luminescence, 90 min; AID 652048; max activation, %; P35462; actives 0.58% (n = 410,000); in the data active means max activation above about 30%
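Agonist-mode cell screen: cells plated at 1500/well and incubated overnight at 37 °C, then exposed to library compounds for 90 min at 37 °C. Detection reagent was added for 30–60 min at room temperature, and luminescence was read.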
D1 ag: human D1 receptor agonism | HEK293 T-REx D1 cells, calcium flux, agonist mode | activation, % at 2 µM | actives 1% (n = 360,000) | AID 504660; in the data active means activation above about 30%
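Inducible HEK293 T-REx D1 cells, force-coupled to calcium signalling, were plated at 4000 cells/well with tetracycline and held overnight at 30 C. After no-wash calcium dye loading, compound-evoked calcium rise over 180 s flagged agonists.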
D1 antag: human D1 dopamine receptor antagonism; HEK293 TREx D1 cells, calcium flux, dopamine EC80; stronger effect = lower value; activity change, negative = inhibition, % at 10 µM; actives 3.2% (n = 360,000); AID 504652; in the data active means activity change below about -30%
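Cells carrying a force-coupled, tetracycline-inducible human D1 receptor report calcium flux. Each well gets a 10 s baseline, compound with 180 s monitoring, then an EC80 dopamine stimulus with a second 180 s kinetic read.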
D1 PAM: enhances dopamine response at the human D1 receptor | potentiation, % at 10 µM | HEK293 TREx D1 cells, calcium flux, dopamine EC20 potentiation | actives 0.036% (n = 360,000) | AID 504651; in the data active means potentiation above about 30%
Of the large screens only hits and unclear results are named; the others gave an inactive call. This is a sample that favours compounds with a hit; in the whole collection about 6% have one here.

O=C(NCc1cccc(F)c1)c1ccc(CS(=O)c2ccccc2Cl)o1 (centres undefined)	none (no result: D3 antag)
Cc1cc(C)cc(NC(=O)c2cccc(N3CCCS3(=O)=O)c2)c1	none (no result: D3 antag)
Cc1ccc2nc(C)c(C(=O)N/N=C/c3ccco3)cc2c1	none
CC1CCN(CCc2nc3cc(NS(=O)(=O)c4ccc(F)cc4)ccc3n2C)CC1	D3 antag -70
COc1ccc(C2CC(c3ccc(F)cc3)=NN2c2ccccc2)cc1OC (centres undefined)	D1 antag -78
COc1cc(C2C(C(=O)c3ccco3)=C(O)C(=O)N2c2cc(C)on2)cc(Br)c1O (centres undefined)	D3 antag -73
O=C(OCc1nnc(-c2ccccc2)o1)c1ccc(S(=O)(=O)NCc2ccco2)cc1	D3 antag -78
CCOc1cc(C(=O)N(Cc2nc(-c3ccc(C)cc3)no2)C(C)C)cc(OCC)c1OCC	D1 antag -35 (no result: D3 antag)
Cn1c(SCc2ccc(F)cc2)nc2ccc(C(=O)NCc3ccccc3)cc21	none (no result: D3 antag)
Nc1cc(-c2ccccc2)c[nH]c1=O	none (no result: D3 antag, DRD3 agonist)
Cc1cccc(-n2c(CNC(=O)c3cccc(F)c3)nnc2SCC(=O)Nc2ccccc2F)c1	none (no result: D3 antag)
OC(COCc1cccs1)CN1CCN(c2cccc(Cl)c2)CC1 (centres undefined)	D3 antag -56
COCCN1CCCC(CNCc2cn(C)nc2-c2ccc(Oc3ccccc3)cc2)C1 (centres undefined)	none
Cc1cc(=O)n2c(nc3ccccc32)s1	none (no result: D1 ag, D1 antag, D1 PAM)
COc1ccc(CNCCC(c2ccc(OC(C)C)cc2)c2ccccc2OC)cc1 (centres undefined)	D1 ag 35
COc1ccc2ccccc2c1/C=N/NC(=O)c1cccc(Br)c1	none
N#CC1=C(N)NC(SCC(=O)O)=C(C#N)C12CCCC2	none
CCn1c(=O)c2c(nc3n2CCCN3c2cccc(C)c2)n(C)c1=O	D1 antag -31
Cc1ccc(Cn2c(CNS(=O)(=O)c3c(C)cc(C)cc3C)nc3cccnc32)cc1	none (no result: D3 antag)
COc1ccc(NC(=O)c2cccc(N3CCCS3(=O)=O)c2)cc1OC	none (no result: D3 antag)
COc1ccc(C)cc1NC(=O)c1ccc(CN2CCc3ccccc3C2)cc1	D3 antag -68.8
CC(C)c1ccc(S(=O)(=O)c2cnc(SCC(=O)Nc3cccc(C(F)(F)F)c3)nc2N)cc1	none (no result: D3 antag)
CCCCNC(=S)Nc1ccc(SC(F)F)cc1	D3 antag inconclusive, D1 antag -41.9
O=C(c1cccc([N+](=O)[O-])c1)N1CCN(Cc2ccc3c(c2)OCO3)CC1	D1 antag -30.5
O=C1C(=O)c2cccnc2-c2ncccc21	D3 antag -87.1 (no result: D1 ag, D1 antag, D1 PAM)
Cn1cc(Br)c(-c2cccc(NC(=O)CC(C)(C)CC(=O)O)c2)n1	none
Cc1ccc(CSc2nnc(-c3cccs3)n2C)cc1	D1 antag -40
O=C(CN1C2CCCC1CC(NC(=O)c1ccccc1)C2)Nc1ccccc1 (centres undefined)	D1 antag -53
CC1CCc2c(sc3nnn(Cc4ccc(F)cc4)c(=O)c23)C1 (centres undefined)	D1 antag -44.5 (no result: D3 antag)
CCCCOC(=O)c1ccc(Nc2ncnc3c2cnn3-c2cccc(C)c2)cc1	none (no result: D3 antag)
Cc1ccc(N(C(=O)c2nsc(Cl)c2Cl)C(C(=O)NC2CCCC2)c2ccc(O)cc2)cc1C (centres undefined)	D3 antag -52
O=C(O)c1cccc(CN2C(=O)c3ccccc3C2=O)c1	none
CCOC(=O)c1c(C)[nH]c(C)c1S(=O)(=O)N(C)CC(=O)Nc1ccc(C)cc1Br	none (no result: D3 antag)
COc1ccccc1-c1nnc2n(CCc3ccccc3)c(=O)c3ccccc3n12	none (no result: D3 antag)
O=c1oc2ccccc2c(Nc2cccc(O)c2)c1[N+](=O)[O-]	D3 antag -81
Cc1cc(NS(=O)(=O)c2ccc(NC(=O)C(CC(C)C)N3C(=O)c4ccccc4C3=O)cc2)nc(C)n1 (centres undefined)	none
CC[C@H]1OC(=O)C[C@@H](O)[C@H](C)[C@@H](O[C@@H]2O[C@H](C)[C@@H](O)[C@H](N(C)C)[C@H]2O)[C@@H](CCN2C[C@H](C)C[C@H](C)C2)C[C@@H](C)C(=O)/C=C/C(C)=C/[C@@H]1CO[C@@H]1O[C@H](C)[C@@H](O)[C@@H](OC)[C@H]1OC	none (no result: D3 antag, D1 ag, D1 antag, D1 PAM)
COC1=CC(=Cc2c(N)n3nc(CC(=O)N4CCOCC4)sc3nc2=O)C=C(OC)C1=O	D1 ag 190.7
COCCn1c(CNC(=O)c2cccc(N(C)C)c2)nc2cccnc21	none (no result: D3 antag)
CCN1C(=O)[C@@H]2[C@H](C1=O)[C@@H]1C(=O)Nc3ccccc3C(=O)N1[C@@H]2c1cccc(C)c1	DRD3 agonist 44.6
Cc1cccc(N2CCN(CC(O)COCc3cccs3)CC2)c1C (centres undefined)	DRD3 agonist 58
CCCCNC(=O)COC(=O)c1cc(Br)ccc1Cl	D1 antag -31
CCCC12CN3CC(CCC)(CN(C1)C3c1ccccc1)C2=O (centres undefined)	none (no result: D3 antag)
CC(=O)N1CCc2c(sc3c2c(=O)n(-c2ccc(C)cc2)c(=O)n3Cc2c(F)cccc2Cl)C1	none (no result: D3 antag)
COCc1nc2ccccc2n1Cc1cccc(C)c1	none

Screening results: PubChem, National Center for Advancing Translational Sciences (NCATS)
